High-throughput results deposited in PubChem by several laboratories.
IEC-6 tox: IEC-6 cytotoxicity, counter-screen for KLF5 inhibitors | luminescence viability | inhibition, % at 5 µM | 290,000 tested, 0.78% active | AID 1825; in the data active = inhibition above about 22%;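 also: 0% = plate median of test compound wells and 100% = cytotoxic reference compound wells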
KLF5 inh: suppresses KLF5 promoter-driven expression; inhibition, % at 5 µM; DLD-1 KLF5 promoter-luciferase reporter, luminescence; 290,000 tested, 0.23% active;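 active = inhibition above a per-plate limit of that plate's mean compound inhibition plus 3 SD, cut at about 60% in these data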;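 also: 0% = DMSO wells and 100% = LY294002 at 200 µM; higher means less KLF5 promoter-driven luciferase light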
aSyn UTR inh: MLPCN primary screen, SNCA 5' untranslated region. inhibition, % (tested at 7.5 µM). 300,000 tested, 0.82% active. AID 1813. alpha-synuclein 5'UTR reporter, inhibitor activity; in the data active = inhibition above about 60%;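 also: H4 neuroglioblastoma cells stably carrying SNCA 5'UTR luciferase fusion; 0% = DMSO wells and 100% = positive control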
APP transl inh: APP translation inhibition; SH-SY5Y APP 5'UTR-luciferase reporter, luminescence; inhibition, % at 2 µM; 190,000 tested, 0.82% active; AID 1285;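 active = inhibition above a set limit, derived from the sample mean plus 3 SD, cut at about 45% in these data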
Ba/F3 V617F tox: loss of viability in JAK2V617F-driven Ba/F3 cells; 220,000 tested, 1.1% active; inhibition, % at 5.6 µM; Ba/F3 EpoR-JAK2V617F viability, ATP luminescence;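 active = inhibition above the campaign mean plus 3 SD over all tested compounds, cut at about 24% in these data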;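 also: cytokine-independent growth of Ba/F3 cells driven by EpoR plus mutant JAK2; 0% = DMSO-treated cells and 100% = JAK inhibitor I control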
BaF3 parental: reduces parental Ba/F3 cell viability, JAK2V617F counter-screen | 220,000 tested, 1.1% active | inhibition, % at 5.6 µM | CellTiter-Glo ATP luminescence | AID 1486;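 active = inhibition above a per-campaign cutoff, the mean inhibition of all tested compounds plus 3 SD, cut at about 27% in these data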;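 also: 0% = DMSO wells and 100% = JAK Inhibitor I control wells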
Numbers without * were called inactive; / = no result shown. An excerpt weighted towards active compounds, which were near 2.2% of everything screened.

SMILES | IEC-6 tox | KLF5 inh | aSyn UTR inh | APP transl inh | Ba/F3 V617F tox | BaF3 parental
CSc1ccccc1C(=O)C1CCCN(C(=O)c2cncs2)C1 (configuration not stated) | -2 | 3 | 1 | / | / | /
CCOc1cc(Br)ccc1S(=O)(=O)N1CC(C)OC(C)C1 (configuration not stated) | 3 | -21 | -7 | 12 | 1 | 93*
NC(=O)CC[C@H](NC(=O)c1ccc(F)cc1)C(=O)OCC(=O)NCc1ccc(F)cc1 | 2 | -9 | 26 | -13 | 4 | 10
CCOC(=O)CSc1nc2ccc(N3CCOCC3)cc2c(=O)n1Cc1ccccc1 | 1 | -17 | -2 | 78* | 0 | 6
C#CC[N+]1(CC#Cc2cccc(C)c2)CCCCC1 | 1 | 13 | -21 | 7 | 76* | 67*
CC(Oc1ccc2c3c(c(=O)oc2c1)CCCC3)C(=O)NCc1cccnc1 (configuration not stated) | 10 | 11 | 3 | / | / | /
O=S1(=O)CCOCCN1Cc1ccc(Cl)cc1Cl | 8 | -39 | 5 | / | / | /
COc1ccc2[nH]c(=O)c(CN(Cc3cccs3)S(=O)(=O)c3c(C)ccc4nsnc34)cc2c1 | -1 | -15 | 89* | -10 | -2 | 1
Oc1ccc(/C=N/Nc2ccnc3cc(Cl)ccc23)cc1O | 13 | -26 | -78 | / | 85* | 52*
Cn1cc(C(=O)NS(=O)(=O)Nc2ccc(Br)cn2)c2ccccc21 | 0 | -40 | -23 | / | / | /
COC(=O)c1sccc1NC(=O)c1c(C)c(-c2cccc(Cl)c2)nc2ccccc12 | -8 | 1 | 5 | 50* | -3 | 3
CCCCN(Cc1ccccc1)S(=O)(=O)c1ccc2[nH]c(=O)oc2c1 | 12 | -3 | 20 | 49* | 4 | 4
COc1ccc(/C=N/NC(=O)c2ccccc2Cl)cc1CSc1nc2ccccc2s1 | 16 | 26 | 28 | 6 | -2 | 3
COCC(C)n1c(SCc2nc3ccccc3c(=O)[nH]2)nc2ccccc2c1=O (configuration not stated) | 34* | -22 | 37 | -11 | 4 | 7
Clc1ccc(Cn2ncc3c(NCc4ccco4)ncnc32)c(Cl)c1 | 28* | 12 | 29 | 9 | 6 | 15
S=c1sc2c(Cl)ncnc2n1-c1ccccc1 | 7 | -26 | 93* | 65* | 0 | 0
CCOc1ccc(C(=O)CSCCC(=O)O)cc1 | 1 | -20 | 68* | 38 | -1 | 5
Cc1nn(C)c(C)c1CN(Cc1nc(CCC(C)C)no1)C(C)C | 9 | 6 | 1 | 16 | 53* | 81*
CCn1c(=O)cc(OCC(=O)NCc2ccco2)c2ccccc21 | 2 | -24 | 4 | 6 | -4 | 1
O=C(NCc1ccc(Cl)s1)C1CCC(=O)N(CCc2cccc(F)c2)C1 (configuration not stated) | 4 | -52 | 18 | / | / | /
O=C(OCC(F)(F)F)c1cccc(COc2ccc3ccccc3c2)c1 | -1 | -4 | 107* | 44 | 2 | 2
O=C(Nc1ccc([N+](=O)[O-])cc1)c1ccc(Cn2cc([N+](=O)[O-])cn2)cc1 | 12 | 43 | 79* | 5 | 46* | 46*
COc1ccc(Cl)cc1NC(=O)NCc1ccc2c(c1)OCO2 | -6 | -26 | 5 | / | / | /
O=C(CN1CCN(c2ccc(F)cc2)CC1)NCc1ccc(Cl)cc1 | 0 | -27 | 0 | / | / | /
Cc1ccccc1NS(=O)(=O)c1cc2c3c(c1)CC(=O)N3CCC2 | 2 | -38 | 6 | / | / | /
SMILES | IEC-6 tox | KLF5 inh | aSyn UTR inh | APP transl inh | Ba/F3 V617F tox | BaF3 parental
Cc1nnn(-c2nonc2N)c1C(=O)N/N=C/c1ccccc1O | 6 | -20 | 68* | 64* | 0 | 6
C(#Cc1ccccc1)C[N+]1(CC#Cc2ccccc2)CCCCC1 | -1 | 12 | 28 | 2 | 87* | 69*
O=C(Nn1c(COc2ccccc2)nc2ccccc2c1=O)C(Cl)(Cl)Cl | 7 | -24 | -5 | / | / | /
CCN(CC)C(=O)Cn1cc(S(=O)(=O)CC(=O)Nc2ccccc2F)c2ccccc21 | 6 | -21 | 16 | / | / | /
Cc1c(C(=O)NCCCN2CCCCC2)oc2ccc3c(c12)C(O)CC1(CCCCC1)O3 (configuration not stated) | 8 | -27 | 76* | / | / | /
O=C(CC(C(=O)N1CCc2ccccc21)n1ccnc1)NCC1CCCO1 (configuration not stated) | 0 | -30 | 8 | -10 | 1 | 95*
Cc1ccc(C2CC(C(F)(F)F)n3nc(C(=O)NCc4c(C)nn(C)c4C)c(Cl)c3N2)cc1 (configuration not stated) | 1 | -11 | 2 | -5 | 44* | 55*
CN=c1scc(-c2cccs2)n1/N=C/c1ccc(O)c(O)c1O | -5 | -139 | 0 | 21 | -2 | 2
N/C(=N\OC(=O)c1cccc(Br)c1)c1ccccn1 | 11 | -74 | 72* | / | / | /
O=C(Nc1ccc(Oc2cccc(C(F)(F)F)c2)nc1)c1ccco1 | 8 | -30 | 39 | / | 0 | -2
CCOC(=O)c1c(NC(=O)COc2ccccc2F)sc2c1CC(C)(C)NC2(C)C | / | / | 20 | / | / | /
CN(C)S(=O)(=O)c1ccc(NC(=O)N2CCN(c3cccc(C(F)(F)F)c3)CC2)cc1 | 4 | 24 | 49 | 0 | 4 | 11
Cc1ccccc1CC(=O)Nc1ccc(C(=O)N2CCCC2)cc1 | 2 | -68 | -20 | / | / | /
CCCCOc1ccc(C2/C(=C(/O)c3ccc4c(c3)CC(C)O4)C(=O)C(=O)N2CCCN2CCOCC2)cc1OC (configuration not stated) | -2 | -1 | 4 | / | / | /
O=S(=O)(Nc1ccc(N2CCCCC2)cc1)c1ccc(F)cc1 | 1 | -17 | -25 | / | -2 | 0
C#CC[N+]1(CC#Cc2ccccc2)CCOCC1 | -2 | -14 | -33 | 8 | 3 | 12
CC(C)(C)c1ccc(C(=O)Nc2ccc(CC(=O)O)cc2)o1 | 0 | 48 | 111* | / | 0 | 4
O=C(CCCn1c(=S)[nH]c2cc3c(cc2c1=O)OCO3)NCCc1ccccc1Cl | 2 | -2 | 11 | / | / | /
Cc1cc(NC(=O)CCC(=O)N(Cc2ccco2)C2(C(=O)NC3CCCCC3)CCN(C)CC2)no1 | 1 | -17 | 17 | 9 | 0 | 89*
O=C(Nc1ccccc1)c1cccc(N2C(=O)C3C4C=CC(C5CC45)C3C2=O)c1 (configuration not stated) | 2 | -33 | -20 | / | / | /
O=C1CC[C@@H](OCc2ccccc2)CCN1CC[C@H](Sc1ccccc1)c1ccccc1 | 0 | 1 | -5 | / | / | /
CCN1C(=O)c2cccc3c(Cl)ccc(c23)C1=O | 3 | -3 | -9 | -11 | 3 | 7
CN(C)c1ccc2c(c1)OC(N)=C(C#N)C2c1cccc(F)c1 (configuration not stated) | 2 | -25 | 68* | 95* | -3 | 2
CCOC(=O)CN(C(=O)c1snc(C(N)=O)c1N)C(C(=O)NC1CCCCC1)c1ccc(F)cc1 (configuration not stated) | 4 | 5 | -1 | / | / | /
O=C(COc1ccc(F)cc1Cl)Nc1ccc(S(=O)(=O)Nc2nccs2)cc1 | / | / | -15 | / | / | /
Cc1ccc2[nH]c(=O)c(CN(Cc3ccco3)S(=O)(=O)c3c(C)ccc4nsnc34)cc2c1 | 3 | -15 | 29 | 5 | -1 | 0
